“And” between values parts separate entries of the source, which are not always exact repeats. Equal entries are not always repeated. The source made the active and inactive calls. Unless noted, the call rests on the fitted dose curve; in most records, active means well fitted curve in the direction sought with a large enough effect in the repeat runs; inconclusive means weak or mixed curves; inactive means no such curve, though single readings can be large; an effect the other way counts as inactive or inconclusive.
What was measured:
[1] = qHTS assay to identify small molecule antagonists of the glucocorticoid receptor (GR) signaling pathway - cell viability counter screen (AID 720693); further: nearly all actives have a fitted effect of over 55% in size; further: potency means the concentration at half of the fitted maximal effect
[2] = qHTS assay for identifying genotoxic compounds that show differential cytotoxicity against isogenic chicken DT40 cell lines with known DNA damage response pathways - wild type cell line (AID 743012); further: nearly all actives have a fitted effect of over 60% in size; further: potency means the concentration at half of the fitted maximal effect
How it was run: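 Viability by ATP luminescence (CellTiter-Glo, 30 min RT) after 40 h compound treatment at 37 C/5% CO2, using 300 parental DNA repair-proficient DT40 cells per well.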

[3] = qHTS assay for identifying genotoxic compounds that show differential cytotoxicity against isogenic chicken DT40 cell lines with known DNA damage response pathways - Rad54/Ku70 mutant cell line (AID 743015); further: nearly all actives have a fitted effect of over 60% in size; further: potency means the concentration at half of the fitted maximal effect
[4] = biological target: Androgen receptor (Homo sapiens) (UniProt P10275); assay: qHTS assay to identify small molecule antagonists of the androgen receptor (AR) signaling pathway (AID 743035; active means well fitted inhibition curve with a large enough effect in the signal ratio in the repeat runs, not every such curve was filed as active; inconclusive means weak or mixed curves, or effect the other way; inactive means no such curve, though single readings can be large or run the other way; the % refers to the signal ratio; further: potency means the concentration at half of the fitted maximal effect)
How it was run: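 Antagonist mode: AR-bla HEK293 cells co-treated with test compounds and agonist R1881 for 16 h at 37C, 5% CO2. Beta-lactamase activity read as FRET fluorescence after 2 h room-temperature substrate loading.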

[5] = biological target: Androgen receptor (Homo sapiens) (UniProt P10275); assay: qHTS assay to identify small molecule agonists of the androgen receptor (AR) signaling pathway using the MDA cell line (AID 743040; further: nearly all actives have a fitted effect of over 20% in size)
How it was run: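 Agonist activity is measured as luciferase luminescence in human MDA-kb2 cells whose MMTV reporter responds to both AR and GR. Compounds in DMSO incubate 16 h at 37C, 0% CO2, and ONE-Glo is read after 30 min.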

[6] = biological target: Androgen receptor (Homo sapiens) (UniProt P10275); assay: qHTS assay to identify small molecule antagonists of the androgen receptor (AR) signaling pathway using the MDA cell line (AID 743042; further: nearly all actives have a fitted effect of over 55% in size; further: potency means the concentration at half of the fitted maximal effect)
How it was run: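 MDA-kb2 cells (human breast carcinoma, stably carrying an MMTV-luciferase reporter responsive to AR and GR) were plated at 3,000 cells/well and preincubated 5 hr at 37C, then given compound plus R1881 agonist for 16 h. ONE-Glo luminescence was read.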

[7] = qHTS assay to identify small molecule antagonists of the thyroid receptor (TR) signaling pathway - cell viability counter screen (AID 743064); further: nearly all actives have a fitted effect of over 50% in size; further: potency means the concentration at half of the fitted maximal effect
How it was run: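 Counter screen for cytotoxicity: compound plus T3 (1 nM final) on GH3.TRE-Luc cells, 23.5 h at 37 °C, then fluorescence viability readout with CellTiter-Fluor.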

[8] = qHTS assay to identify small molecule antagonists of the thyroid receptor (TR) signaling pathway (AID 743065); further: nearly all actives have a fitted effect of over 55% in size; further: potency means the concentration at half of the fitted maximal effect
How it was run: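 GH3.TRE-Luc rat pituitary cells carrying two TR response elements driving luciferase were plated for 4 h, given compound plus 1 nM T3 (final), and incubated 23.5 h at 37 C. ONE-Glo luminescence measured reporter inhibition; CellTiter-Fluor fluorescence tracked cytotoxicity.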

[9] = test system: thyroid hormone receptor (rat, GH3 cells); assay: qHTS assay to identify small molecule agonists of the thyroid receptor (TR) signaling pathway (AID 743066; calls by dose curve)
[10] = qHTS assay to identify small molecule antagonists of the estrogen receptor alpha (ER-alpha) signaling pathway - cell viability counter screen (AID 743074; calls by dose curve; further: nearly all actives have a fitted effect of over 45% in size; further: potency means the concentration at half of the fitted maximal effect)
[11] = biological target: Estrogen receptor (Homo sapiens) (UniProt P03372); assay: qHTS assay to identify small molecule agonists of the estrogen receptor alpha (ER-alpha) signaling pathway (AID 743075; calls by dose curve; further: potency means the concentration at half of the fitted maximal effect)
[12] = qHTS assay to identify small molecule antagonists of the estrogen receptor alpha (ER-alpha) signaling pathway using the BG1 cell line - cell viability counter screen (AID 743081);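 further: compound given together with 17beta-estradiol as the ER stimulus; nearly all actives have a fitted effect of over 45% in size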; further: potency means the concentration at half of the fitted maximal effect
Aromatase (Homo sapiens) = Aromatase (Homo sapiens) (UniProt P11511); assay: qHTS assay to identify aromatase inhibitors (AID 743083); further: nearly all actives have a fitted effect of over 55% in size; further: potency means the concentration at half of the fitted maximal effect
[13] = qHTS assay to identify aromatase inhibitors - cell viability counter screen (AID 743084); further: potency means the concentration at half of the fitted maximal effect
[14] = qHTS assay to identify small molecule antagonists of the androgen receptor (AR) signaling pathway - cell viability counter screen (AID 743033; further: nearly all actives have a fitted effect of over 45% in size; further: potency means the concentration at half of the fitted maximal effect)
[15] = biological target: Estrogen receptor (Homo sapiens) (UniProt P03372); assay: qHTS assay to identify small molecule agonists of the estrogen receptor alpha (ER-alpha) signaling pathway using the BG1 cell line (AID 743079); further: nearly all actives have a fitted effect of over 20% in size
[16] = qHTS assay to identify small molecule antagonists of the androgen receptor (AR) signaling pathway using the MDA cell line - cell viability counter screen (AID 743041; further: nearly all actives have a fitted effect of over 45% in size)
How it was run: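 qHTS viability read-out; MDA-kb2 AR-luc; R1881-stimulated; 16 h exposure at 37C, 0% CO2; CellTiter-Fluor, 30 min; fluorescence intensity.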

[17] = biological target: Estrogen receptor (Homo sapiens) (UniProt P03372); assay: qHTS assay to identify small molecule antagonists of the estrogen receptor alpha (ER-alpha) signaling pathway (AID 743069; active means well fitted curve in the direction sought with a large enough effect in the signal ratio in the repeat runs, not every such curve was filed as active; inconclusive means weak or mixed curves, or effect the other way; inactive means no such curve, though single readings can be large or run the other way; the % refers to the signal ratio; further: potency means the concentration at half of the fitted maximal effect)
How it was run: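 Screening used a UAS-driven beta-lactamase reporter integrated into HEK293 cells expressing ER-alpha, stimulated with 17beta-estradiol alongside test compounds over 18 hr at 37C; signal came from LiveBLAzer B/G FRET fluorescence.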

[18] = qHTS assay for identifying genotoxic compounds that show differential cytotoxicity against isogenic chicken DT40 cell lines with known DNA damage response pathways - Rev3 mutant cell line (AID 743014); further: nearly all actives have a fitted effect of over 55% in size; further: potency means the concentration at half of the fitted maximal effect
[19] = qHTS assay to identify small molecule antagonists of the estrogen receptor alpha (ER-alpha) signaling pathway using the BG1 cell line (AID 743080; calls by dose curve;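 further: BG1 cells stimulated with 17beta-estradiol alongside compound; series mostly up to about 70 µM; nearly all actives have a fitted effect of over 25% in size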)
How it was run: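 Luminescence from a 4×ERE-luciferase reporter in BG1-Luc-4E2 cells served as read-out. Cells, pre-cultured 5 days in stripped-serum phenol-red-free medium, were exposed to compound with 17beta-estradiol co-stimulation for 21.5 h at 37 C.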

Measured: Potency

Chain of Androgen receptor (Homo sapiens) (P10275 whole entry, looked up): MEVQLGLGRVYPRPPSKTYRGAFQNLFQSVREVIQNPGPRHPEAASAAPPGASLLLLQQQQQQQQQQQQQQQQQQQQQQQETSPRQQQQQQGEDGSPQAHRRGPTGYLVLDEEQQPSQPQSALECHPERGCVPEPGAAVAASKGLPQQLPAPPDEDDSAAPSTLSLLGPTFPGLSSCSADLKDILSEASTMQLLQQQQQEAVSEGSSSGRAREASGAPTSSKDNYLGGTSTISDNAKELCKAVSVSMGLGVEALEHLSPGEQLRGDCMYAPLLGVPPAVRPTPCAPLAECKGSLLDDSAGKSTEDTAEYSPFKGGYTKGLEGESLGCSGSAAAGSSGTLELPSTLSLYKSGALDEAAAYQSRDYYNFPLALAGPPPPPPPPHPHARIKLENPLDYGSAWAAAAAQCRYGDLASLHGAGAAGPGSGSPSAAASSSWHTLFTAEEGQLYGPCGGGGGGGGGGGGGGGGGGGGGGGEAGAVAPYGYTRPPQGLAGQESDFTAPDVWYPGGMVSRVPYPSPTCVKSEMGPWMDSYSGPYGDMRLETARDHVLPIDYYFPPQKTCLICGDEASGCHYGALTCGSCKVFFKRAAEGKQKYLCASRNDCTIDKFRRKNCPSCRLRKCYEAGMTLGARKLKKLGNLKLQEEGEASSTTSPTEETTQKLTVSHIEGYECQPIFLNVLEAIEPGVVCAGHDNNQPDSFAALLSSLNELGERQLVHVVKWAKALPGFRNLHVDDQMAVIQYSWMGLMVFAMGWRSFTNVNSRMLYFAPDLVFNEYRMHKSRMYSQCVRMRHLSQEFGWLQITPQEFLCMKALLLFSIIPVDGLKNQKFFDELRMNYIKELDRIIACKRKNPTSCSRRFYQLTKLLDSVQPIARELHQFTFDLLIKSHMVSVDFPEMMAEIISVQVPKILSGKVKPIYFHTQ
Chain of Aromatase (Homo sapiens) (P11511 whole entry, looked up): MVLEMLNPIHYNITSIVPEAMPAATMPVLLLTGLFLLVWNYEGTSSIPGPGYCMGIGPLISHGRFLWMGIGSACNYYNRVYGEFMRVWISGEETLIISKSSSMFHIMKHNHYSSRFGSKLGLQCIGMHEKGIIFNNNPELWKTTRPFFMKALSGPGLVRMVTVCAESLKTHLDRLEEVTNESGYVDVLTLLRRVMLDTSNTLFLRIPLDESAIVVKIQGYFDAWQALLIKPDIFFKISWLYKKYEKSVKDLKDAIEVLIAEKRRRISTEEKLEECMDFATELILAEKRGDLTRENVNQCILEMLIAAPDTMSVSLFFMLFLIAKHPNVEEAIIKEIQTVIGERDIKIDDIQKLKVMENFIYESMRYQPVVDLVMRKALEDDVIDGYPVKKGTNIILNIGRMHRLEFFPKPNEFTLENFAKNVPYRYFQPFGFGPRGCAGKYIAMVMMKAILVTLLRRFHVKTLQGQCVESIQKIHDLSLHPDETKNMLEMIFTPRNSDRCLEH
Chain of Estrogen receptor (Homo sapiens) (P03372 whole entry, looked up): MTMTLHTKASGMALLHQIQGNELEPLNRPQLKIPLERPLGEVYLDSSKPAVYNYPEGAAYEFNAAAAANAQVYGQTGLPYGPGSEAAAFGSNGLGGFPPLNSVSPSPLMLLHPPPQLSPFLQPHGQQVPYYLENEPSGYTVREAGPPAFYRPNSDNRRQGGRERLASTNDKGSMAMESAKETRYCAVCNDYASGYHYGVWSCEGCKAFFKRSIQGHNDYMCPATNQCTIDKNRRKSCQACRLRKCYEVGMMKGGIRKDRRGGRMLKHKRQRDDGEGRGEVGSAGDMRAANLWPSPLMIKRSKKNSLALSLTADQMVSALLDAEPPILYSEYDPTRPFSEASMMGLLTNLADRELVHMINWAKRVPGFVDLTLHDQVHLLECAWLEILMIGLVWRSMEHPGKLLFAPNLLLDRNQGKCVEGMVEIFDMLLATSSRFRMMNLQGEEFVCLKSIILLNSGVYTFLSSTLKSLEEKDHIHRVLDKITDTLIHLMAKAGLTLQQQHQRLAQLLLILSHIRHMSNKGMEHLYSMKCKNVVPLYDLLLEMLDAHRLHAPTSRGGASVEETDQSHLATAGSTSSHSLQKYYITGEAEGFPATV

C=CC(=O)OCC(COC(=O)C=C)(COC(=O)C=C)COC(=O)C=C
active: [1] 8.71 µM | [2] 0.77 µM | [3] 0.686 µM | [4] 4.36 µM | [6] 1.93 µM | [7] 2.73 µM | [8] 1.93 µM | [10] 43.6 µM | [11] 27.5 µM [inconclusive] | [12] 24.3 µM | Aromatase (Homo sapiens) 3.06 µM | [13] 2.73 µM
inactive: [5] | [9]

Fc1ccc(Oc2ccnc3cc(Cl)cc(Cl)c23)cc1
inactive: [1] | [14] | [10] | [11] | [15] | [12] | Aromatase (Homo sapiens) | [13]
active: [2] 61.1 µM | [3] 61.1 µM | [8] 68.6 µM

O=C(NC(=O)c1c(F)cccc1F)Nc1cc(Cl)c(OC(F)(F)C(F)F)c(Cl)c1
active: [3] 21.7 µM
not listed: [4] | [15] | [18] | [19]
inactive: all other assays above

CC(c1ccc(O)cc1)c1ccc(O)cc1
not listed: [4] | [5] | [6] | [11] | [13] | [14] | [15] | [17]
inactive: all other assays above

O=[N+]([O-])c1ccc(Oc2ccc(C(F)(F)F)cc2[N+](=O)[O-])cc1
active: [2] 19.3 µM | [18] 17.2 µM | [3] 24.3 µM
not listed: [4] | [5] | [6] | [8] | [14] | [15] | [19]
inactive: all other assays above

CCN(CC)c1c([N+](=O)[O-])cc(C(F)(F)F)c(N)c1[N+](=O)[O-]
active: [2] 19.3 µM | [3] 17.2 µM | [4] 43.6 µM | [11] 38.9 µM [inconclusive] | Aromatase (Homo sapiens) 34.4 µM
inactive: [1] | [5] | [16] | [6] | [7] | [8] | [9] | [12]

CC(C)OS(C)(=O)=O
not listed: [4] | [5] | [6] | [18]
inactive: all other assays above

CC(C)OC(=S)S
inactive: [1] | [7] | [9] | [17] | [10] | [11] | [19] | [12] | [13]
active: [2] 24.3 µM | [18] 27.3 µM | [3] 24.3 µM

CN(C)c1ccc(N=Nc2ccccc2)cc1
inactive: [1] | [2] | [16] | [7] | [9] | [10]
active: [12] 61.2 µM | [13] 54.5 µM

CC(C)CC(C)(c1ccc(O)cc1)c1ccc(O)cc1
inactive: [9] | [12]
active: [1] 49 µM | [18] 27.4 µM and 38.6 µM | [3] 54.6 µM | [14] 55.1 µM | [7] 54.6 µM and 54.5 µM | [8] 27.4 µM and 38.6 µM | [10] 55.1 µM | Aromatase (Homo sapiens) 48.7 µM | [13] 61.3 µM

CC1(C)[C@H](C(=O)O[C@H](C#N)c2cccc(Oc3ccccc3)c2)[C@@H]1/C=C(\Cl)C(F)(F)F
active: [2] 50.5 µM | [3] 40.1 µM
inactive: [1] | [16] | [7] | [9] | [10] | [12] | Aromatase (Homo sapiens) | [13]

CC(C)OC(=O)C(O)(c1ccc(Cl)cc1)c1ccc(Cl)cc1
inactive: [1] | [9] | [10] | [11] | [15] | [19] | [12] | [13]
active: [18] 6.86 µM | [3] 7.7 µM | [7] 61.1 µM | [8] 61.1 µM | [17] 38.9 µM [inhibitor]

CCN
not listed: [2] | [4] | [5] | [6] | [8] | [11] | [15] | [17]
inactive: all other assays above

ClC1=C(Cl)C2(Cl)C3C(Cl)C(Cl)CC3C1(Cl)C2(Cl)Cl (configuration not stated)
active: [18] 30.6 µM | [3] 24.3 µM | [4] 48.8 µM and 43.6 µM | [7] 21.6 µM and 24.3 µM | [8] 24.3 µM | [11] 54.8 µM [inconclusive] | Aromatase (Homo sapiens) 68.4 µM
inactive: [1] | [5] | [16] | [6] | [9] | [12]

COP(=S)(OC)Oc1cc(Cl)c(Br)cc1Cl
active: [18] 61.1 µM | [8] 61.1 µM | [11] 54.9 µM [inconclusive]
not listed: [2] | [3] | [4] | [6] | [10] | [14] | [17]
inactive: all other assays above

Source: PubChem BioAssay (Tox21)
